The structures appear in SMILES notation. For some of these results: Results with a measured potency or affinity are listed apart.

Parameters in all cases: scale not given: direction of the effect not stated beside the values
Assay [1] has as its target Protein translocase subunit SecA (Escherichia coli (strain K12)) (UniProt P10408). Kind of assay: Assay to Identify E. coli SecA ATPase Inhibitors. It is filed as functional. The settings on record: 30 µM.
Assay [2] addresses T1, Ubiquitin-activating enzyme e1, putative (Leishmania donovani (strain BPK282A1)) (UniProt E9BSI1).
T1 sequence (whole entry): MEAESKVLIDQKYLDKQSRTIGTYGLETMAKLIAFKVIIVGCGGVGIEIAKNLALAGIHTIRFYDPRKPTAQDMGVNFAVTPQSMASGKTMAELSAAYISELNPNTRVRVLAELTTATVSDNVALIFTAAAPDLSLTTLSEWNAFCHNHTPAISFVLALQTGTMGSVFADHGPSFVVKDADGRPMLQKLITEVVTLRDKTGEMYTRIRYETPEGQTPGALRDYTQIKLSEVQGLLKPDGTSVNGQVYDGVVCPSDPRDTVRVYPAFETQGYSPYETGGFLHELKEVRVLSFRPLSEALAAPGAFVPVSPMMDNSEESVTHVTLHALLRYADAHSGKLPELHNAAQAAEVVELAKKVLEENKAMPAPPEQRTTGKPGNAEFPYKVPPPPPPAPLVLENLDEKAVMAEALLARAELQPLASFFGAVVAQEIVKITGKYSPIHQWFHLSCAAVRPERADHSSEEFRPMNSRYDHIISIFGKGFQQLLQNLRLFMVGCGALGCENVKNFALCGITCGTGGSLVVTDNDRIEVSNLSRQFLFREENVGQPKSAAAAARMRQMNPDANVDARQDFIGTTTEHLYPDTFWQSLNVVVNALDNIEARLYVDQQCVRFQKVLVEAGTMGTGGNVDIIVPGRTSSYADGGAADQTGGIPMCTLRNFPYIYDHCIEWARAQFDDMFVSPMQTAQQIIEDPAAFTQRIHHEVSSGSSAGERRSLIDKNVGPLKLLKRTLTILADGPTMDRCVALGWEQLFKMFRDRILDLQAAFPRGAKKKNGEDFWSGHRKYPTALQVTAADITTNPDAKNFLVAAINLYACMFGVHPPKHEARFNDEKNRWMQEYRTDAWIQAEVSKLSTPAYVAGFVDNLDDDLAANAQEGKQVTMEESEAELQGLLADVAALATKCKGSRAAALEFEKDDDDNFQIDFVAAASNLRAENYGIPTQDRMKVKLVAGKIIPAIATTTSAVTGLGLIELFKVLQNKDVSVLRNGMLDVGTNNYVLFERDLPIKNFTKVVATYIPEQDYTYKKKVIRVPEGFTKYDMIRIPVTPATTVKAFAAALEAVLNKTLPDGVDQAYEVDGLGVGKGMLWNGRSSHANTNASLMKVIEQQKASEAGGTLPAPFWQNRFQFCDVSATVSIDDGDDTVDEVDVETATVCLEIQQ
The experiment in a line: Leishmania donovani Ubiquitin Activating Enzyme (LdE1). It is filed as functional. The settings on record: 30 µM.

Assay [3] deals with AMP-activated protein kinase, AMPK (Homo sapiens) (UniProt P54646+O43741+P54619+Q9UGJ0+Q9Y478+Q13131+Q9UGI9). The experiment in a line: AMP-dependent Kinase enzyme assay. An in vitro enzyme assay that detects ADP turnover that is directly proportional to AMPK activity. This uses naive AMPK that is activated during the assay with MK-8722. It is filed as functional. The settings on record: 30 µM.

Assay [4] concerns the target Sialic acid-binding Ig-like lectin 9 (Homo sapiens) (UniProt Q9Y336). The experiment in a line: Hs-Siglec9 ALPHAscreen SOP 20170721. The following applies: 10 µM. A general note: Bead proximity is the source of the signal in Alpha formats.
In assay [5] the test system is Trypanosoma cruzi. The experiment in a line: Trypanosoma cruzi phosphomannomutase and mannose-1-phosphate guanylyltransferase assay. It is filed as functional. The settings on record: 10 µM.
Assay [6] has as its target T2, Arginase-2, mitochondrial (Homo sapiens) (UniProt P78540).
T2 sequence (whole entry): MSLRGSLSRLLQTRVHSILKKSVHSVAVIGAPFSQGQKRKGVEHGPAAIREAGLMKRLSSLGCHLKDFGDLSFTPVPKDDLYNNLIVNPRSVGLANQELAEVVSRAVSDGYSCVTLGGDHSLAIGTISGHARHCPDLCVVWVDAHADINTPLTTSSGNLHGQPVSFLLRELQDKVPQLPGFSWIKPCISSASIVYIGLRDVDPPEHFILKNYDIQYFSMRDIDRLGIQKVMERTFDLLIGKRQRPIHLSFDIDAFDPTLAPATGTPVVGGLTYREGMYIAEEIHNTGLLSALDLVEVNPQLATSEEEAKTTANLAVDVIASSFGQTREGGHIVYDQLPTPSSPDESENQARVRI
The experiment in a line: in vitro enzyme assay to detect the production of urea directly proportional to the activity of Arginase II. Further: in the data most compounds retested in dose-response had high values. It is filed as functional. The settings on record: 33.3 µM.

The target in assay [7] is T3, Proteasome subunit beta (Trypanosoma cruzi) (UniProt O96673).
T3 sequence (whole entry): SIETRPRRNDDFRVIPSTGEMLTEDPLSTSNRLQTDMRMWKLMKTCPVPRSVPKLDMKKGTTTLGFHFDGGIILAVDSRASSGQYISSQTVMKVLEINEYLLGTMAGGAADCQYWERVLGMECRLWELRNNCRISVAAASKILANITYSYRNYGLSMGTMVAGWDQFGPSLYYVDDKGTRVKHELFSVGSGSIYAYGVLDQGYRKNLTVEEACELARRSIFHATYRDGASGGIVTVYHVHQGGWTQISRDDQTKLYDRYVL
Kind of assay: Trypanosoma cruzi proteasome chymotrypsin-like activity (TcProtChymo) assay. Further: in the data most compounds retested in dose-response had high values. It is filed as functional. The settings on record: 9.37 µM.

Assay [8] is filed under the species Homo sapiens. The experiment in a line: To identify inhibition of the IFN signalling (Jak-Stat) pathway via expression of an eGFP reporter gene under the control of an IFN-stimulated response element (ISRE) containing MxA promoter. It is filed as functional. The settings on record: 30 µM.
For assay [9], the target named is T4, Tyrosyl-tRNA synthetase, putative (Trypanosoma cruzi (strain CL Brener)) (UniProt Q4DSP6).
T4 sequence (whole entry): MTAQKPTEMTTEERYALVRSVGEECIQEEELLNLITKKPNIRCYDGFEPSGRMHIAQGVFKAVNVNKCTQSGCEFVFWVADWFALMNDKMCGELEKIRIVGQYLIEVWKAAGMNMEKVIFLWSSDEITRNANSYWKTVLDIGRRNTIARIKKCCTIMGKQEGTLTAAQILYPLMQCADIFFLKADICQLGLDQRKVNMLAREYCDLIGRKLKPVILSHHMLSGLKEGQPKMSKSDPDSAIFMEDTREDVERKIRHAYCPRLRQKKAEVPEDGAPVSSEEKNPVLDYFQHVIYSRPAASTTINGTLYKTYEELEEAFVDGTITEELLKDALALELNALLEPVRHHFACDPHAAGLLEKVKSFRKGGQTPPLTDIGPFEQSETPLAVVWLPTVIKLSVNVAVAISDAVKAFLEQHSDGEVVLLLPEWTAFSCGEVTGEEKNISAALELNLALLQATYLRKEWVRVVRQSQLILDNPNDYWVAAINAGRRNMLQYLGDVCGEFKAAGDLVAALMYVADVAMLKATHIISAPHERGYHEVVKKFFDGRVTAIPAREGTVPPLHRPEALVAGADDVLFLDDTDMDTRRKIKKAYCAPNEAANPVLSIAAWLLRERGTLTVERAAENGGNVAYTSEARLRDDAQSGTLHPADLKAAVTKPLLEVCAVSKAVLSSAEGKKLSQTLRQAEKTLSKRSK
Kind of assay: Trypanosoma cruzi tyrosyl tRNA synthetase (TcYRS) _High Tyrosine SOP. Further: in the data most compounds retested in dose-response had high values. It is filed as functional. The following applies: 30 µM.

Assay [10] has as its target T4, Tyrosyl-tRNA synthetase, putative (Trypanosoma cruzi (strain CL Brener)). Kind of assay: Trypanosoma cruzi tyrosyl tRNA synthetase (TcYRS) SOP. It is filed as functional. The settings on record: 30 µM.
Assay [11] deals with Chromo domain-containing protein 1 (Saccharomyces cerevisiae (strain ATCC 204508 / S288c) (Baker's yeast)) (UniProt P32657). The experiment in a line: ScCHD-1 Enzyme Inhibition Assay. Further: in the data most compounds retested in dose-response had high values. The following applies: 30 µM. It is filed as functional.
Chain of Chromo domain-containing protein 1 (Saccharomyces cerevisiae (strain ATCC 204508 / S288c) (Baker's yeast)) (P32657 whole entry, the tested form may be a part): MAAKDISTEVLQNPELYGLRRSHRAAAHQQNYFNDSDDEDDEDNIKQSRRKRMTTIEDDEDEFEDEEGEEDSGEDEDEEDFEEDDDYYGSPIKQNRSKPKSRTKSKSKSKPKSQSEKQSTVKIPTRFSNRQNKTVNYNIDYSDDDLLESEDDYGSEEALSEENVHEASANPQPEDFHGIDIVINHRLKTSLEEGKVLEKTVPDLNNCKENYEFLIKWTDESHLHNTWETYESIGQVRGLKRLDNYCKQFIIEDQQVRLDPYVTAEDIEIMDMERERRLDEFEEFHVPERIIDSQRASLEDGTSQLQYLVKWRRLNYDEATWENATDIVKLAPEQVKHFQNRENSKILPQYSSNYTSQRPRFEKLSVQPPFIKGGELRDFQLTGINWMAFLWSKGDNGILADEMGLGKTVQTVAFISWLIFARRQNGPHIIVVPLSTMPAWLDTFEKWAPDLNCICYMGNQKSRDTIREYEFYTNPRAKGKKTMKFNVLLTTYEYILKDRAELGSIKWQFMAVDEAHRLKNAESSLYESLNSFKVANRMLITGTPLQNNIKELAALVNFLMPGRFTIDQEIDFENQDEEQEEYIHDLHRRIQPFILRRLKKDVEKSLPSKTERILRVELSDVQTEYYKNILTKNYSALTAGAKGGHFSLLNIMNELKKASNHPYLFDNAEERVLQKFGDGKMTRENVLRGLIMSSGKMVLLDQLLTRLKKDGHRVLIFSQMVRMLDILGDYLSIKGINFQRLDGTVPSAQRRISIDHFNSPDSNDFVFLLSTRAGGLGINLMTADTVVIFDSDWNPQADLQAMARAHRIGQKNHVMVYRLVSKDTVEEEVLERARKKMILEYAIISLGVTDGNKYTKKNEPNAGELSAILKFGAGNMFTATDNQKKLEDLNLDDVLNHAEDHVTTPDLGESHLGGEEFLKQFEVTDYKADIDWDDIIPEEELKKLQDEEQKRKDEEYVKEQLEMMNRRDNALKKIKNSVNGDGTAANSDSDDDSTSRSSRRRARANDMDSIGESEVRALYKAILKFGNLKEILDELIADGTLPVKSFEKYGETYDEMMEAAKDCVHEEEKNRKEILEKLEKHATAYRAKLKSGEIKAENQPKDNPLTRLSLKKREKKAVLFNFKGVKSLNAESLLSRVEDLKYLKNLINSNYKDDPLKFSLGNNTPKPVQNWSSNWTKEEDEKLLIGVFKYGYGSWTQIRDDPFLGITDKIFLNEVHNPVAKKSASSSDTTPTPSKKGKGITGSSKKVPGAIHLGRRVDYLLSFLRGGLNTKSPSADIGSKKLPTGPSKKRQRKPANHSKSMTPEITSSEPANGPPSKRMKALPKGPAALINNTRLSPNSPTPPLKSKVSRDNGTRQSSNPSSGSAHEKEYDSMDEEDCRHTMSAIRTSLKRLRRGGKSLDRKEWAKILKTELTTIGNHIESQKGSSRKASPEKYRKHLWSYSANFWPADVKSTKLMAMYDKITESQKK

Chain of Protein translocase subunit SecA (Escherichia coli (strain K12)) (P10408 whole entry): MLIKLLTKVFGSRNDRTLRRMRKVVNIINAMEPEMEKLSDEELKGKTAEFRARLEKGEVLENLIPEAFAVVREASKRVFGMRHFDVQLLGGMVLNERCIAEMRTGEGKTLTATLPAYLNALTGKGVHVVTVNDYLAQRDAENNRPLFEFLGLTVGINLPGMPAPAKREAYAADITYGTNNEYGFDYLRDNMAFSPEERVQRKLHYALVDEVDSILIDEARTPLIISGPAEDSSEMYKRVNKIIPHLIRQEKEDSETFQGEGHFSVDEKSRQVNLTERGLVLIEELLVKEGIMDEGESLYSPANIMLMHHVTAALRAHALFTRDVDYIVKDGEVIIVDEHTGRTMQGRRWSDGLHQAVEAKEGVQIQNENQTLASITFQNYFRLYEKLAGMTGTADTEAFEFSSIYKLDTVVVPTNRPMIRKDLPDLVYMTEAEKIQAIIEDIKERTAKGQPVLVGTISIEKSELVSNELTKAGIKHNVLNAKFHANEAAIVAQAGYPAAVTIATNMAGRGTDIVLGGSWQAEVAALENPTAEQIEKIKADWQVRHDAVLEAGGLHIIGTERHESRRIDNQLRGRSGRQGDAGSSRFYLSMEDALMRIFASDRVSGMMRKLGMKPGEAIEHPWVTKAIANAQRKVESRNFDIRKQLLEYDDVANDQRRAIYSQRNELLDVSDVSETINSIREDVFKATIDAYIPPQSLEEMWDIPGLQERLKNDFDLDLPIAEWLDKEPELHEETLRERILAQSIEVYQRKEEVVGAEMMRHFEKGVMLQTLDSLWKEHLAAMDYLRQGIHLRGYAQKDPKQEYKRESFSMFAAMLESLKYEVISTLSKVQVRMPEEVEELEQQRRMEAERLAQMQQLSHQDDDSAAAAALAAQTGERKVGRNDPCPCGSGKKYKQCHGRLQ
Chain of Sialic acid-binding Ig-like lectin 9 (Homo sapiens) (Q9Y336 whole entry): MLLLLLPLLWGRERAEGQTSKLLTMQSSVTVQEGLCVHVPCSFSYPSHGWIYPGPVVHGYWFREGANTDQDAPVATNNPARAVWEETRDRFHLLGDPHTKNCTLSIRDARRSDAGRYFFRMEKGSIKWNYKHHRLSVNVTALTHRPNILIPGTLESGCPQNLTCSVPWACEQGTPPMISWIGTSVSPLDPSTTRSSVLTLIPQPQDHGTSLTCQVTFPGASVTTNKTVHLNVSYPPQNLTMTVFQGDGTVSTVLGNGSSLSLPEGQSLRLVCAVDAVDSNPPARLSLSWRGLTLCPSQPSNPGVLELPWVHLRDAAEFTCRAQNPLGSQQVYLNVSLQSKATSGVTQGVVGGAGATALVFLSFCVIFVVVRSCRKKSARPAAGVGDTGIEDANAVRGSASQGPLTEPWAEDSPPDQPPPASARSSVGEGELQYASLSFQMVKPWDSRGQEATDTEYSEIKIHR

For the compound `Cc1ccc(C(O)CNCc2c(C(C)C)nn(C)c2N(C)C)cc1` (stereo unspecified), the Percent Effect was -7.17% in assay [1]; 13% in assay [2]; -5.78% in assay [3]; 6.38% in assay [4]; 7.87% in assay [5]; -3.56% in assay [6]. In addition, the Percent Effect in [7] was 10.1%; in assay [8], -0.105%; in [9], 10.7%; in [10], 19.5%; in assay [11], -7.91%.

Regarding `CCn1cc(CN(C)S(=O)(=O)c2ccc(Cl)cc2)cn1`, the Percent Effect in [1] was -0.763%; in assay [2], 14.7%; in assay [3] it was 0.176%; in assay [4], -5.16%; in [5], -1.97%; in [6], -10%. Besides, the Percent Effect in assay [7] was 10.3%; in assay [8], 15%; in assay [9] it was 4.23%; in assay [10], 7.69%; in assay [11], -9.85%.

`O=C(NCC(O)c1ccccc1Cl)c1cccc(-n2cnnn2)c1` (stereo unspecified): the Percent Effect in [1] is -1.49%; in [2], 11%; in assay [3], -3.34%; in [4], 14.3%; in assay [5], 1.18%; in assay [6] it was 1.36%. Besides, the Percent Effect was 14.2% in [7]; 24.8% in assay [8]; 3.23% in assay [9]; 7.5% in assay [10]; 98.6% in assay [11].

Take `CC(C)Cc1cc(C(=O)N2CCCC(n3cncn3)C2)[nH]n1` (stereo unspecified): the Percent Effect in assay [1] was -1.38%; in [2], 11.4%; in assay [3] it was 6.88%; in assay [4], -0.206%; in assay [5], 1.33%; in [6] it was 10.1%. In addition, the Percent Effect was 2.4% in assay [7]; 0.485% in assay [8]; 5.21% in [9]; 12.7% in assay [10]; -22.3% in assay [11].

As to `Cc1cc(CN(C)C2CCCN(Cc3noc(C4CC4)n3)C2)no1` (stereo unspecified), the Percent Effect is -2.13% in assay [1]; 15.8% in [2]; -10.8% in assay [3]; -8.06% in [4]; -9.62% in assay [5]; -1.8% in assay [6]. Besides, the Percent Effect is 12.4% in assay [7]; 15.9% in assay [8]; 1.48% in assay [9]; 3.7% in assay [10]; -9.14% in assay [11].

In the case of `CC(C)NC(=O)c1ccc2c(c1)nc1n2CCN(c2ccccc2)C1`, the Percent Effect in assay [1] was -1.74%; in [2], -17.3%; in assay [3], 16.6%; in [4] it was 5.54%; in assay [5], -1.97%; in assay [6] it was -9.68%. Further, the Percent Effect in assay [7] was 15.3%; in assay [8], -10.5%; in [9], 26.5%; in assay [10], 33.3%; in assay [11], -10.5%.

`O=C1NCCN1C1CCCN(Cc2nnc(-c3ccc(F)cc3)o2)C1` (stereo unspecified): the Percent Effect is -1.01% in assay [1]; 2.7% in assay [2]; -4.34% in assay [3]; 16.6% in assay [4]; 6.04% in assay [5]; 2.03% in assay [6]. The Percent Effect in assay [7] is 9.7%; in [8], -7.13%; in [9], 3.96%; in [10], 15.8%; in assay [11], -2.67%.

With `CC(C)(C)c1cnc(CN2CCC(c3ccnn3CCO)CC2)o1`, the Percent Effect in assay [1] is -2.61%; in assay [2] it was 2.53%; in [3], 7.52%; in [4], 9.51%; in assay [5], 7.46%; in assay [6] it was -3.42%. Besides, the Percent Effect in [7] is -3.69%; in [8], 20.2%; in [9] it was 3.45%; in assay [10], 11.4%; in [11], -1.55%.

For the compound `CCn1cc2c(n1)CN(Cc1nccs1)CC2COCC1CC1` (stereo unspecified), the Percent Effect was -2.47% in assay [1]; 13.3% in assay [2]; 8.82% in assay [3]; 0.752% in assay [4]; -0.197% in assay [5]; 3.03% in [6]. The Percent Effect in assay [7] was 6.61%; in assay [8], 0.895%; in [9], 6.38%; in assay [10], 11.5%; in assay [11] it was -4.67%.

Regarding `NS(=O)(=O)Cc1ccc(CNC(=O)NCC2CCOC2)cc1` (stereo unspecified), the Percent Effect in assay [1] is -1.97%; in assay [2], 7.79%; in [3], 5.79%; in [4], -1.36%; in [5] it was 1.86%; in assay [6], 3.58%. In addition, the Percent Effect was 5.09% in assay [7]; -5.41% in assay [8]; 2.86% in assay [9]; 18.8% in assay [10]; -8.13% in [11].

For the compound `CS(=O)(=O)N1CCOC2(CCCN(c3cnccn3)C2)C1` (stereo unspecified), the Percent Effect in assay [1] is -3.81%; in assay [2], 0%; in assay [3] it was -1.28%; in assay [4], -4.89%; in [5] it was -2.83%; in [6], 1.74%. Also, the Percent Effect in [7] was determined as 6.09%; in [8] it was 1.81%; in assay [9], 1.07%; in assay [10], 1.24%; in assay [11], 0.866%.

(Values after ChEMBL document CHEMBL3988442, “University of Dundee, Small-Polar-MMV Screening Library” (2021).)
